The structures appear in SMILES notation. Values joined by “and” are separate entries in the source; they are usually repeats but may differ in a detail not shown here. Equal entries are not always repeated. Out of some 360,000 compounds screened, about 11,000 (3.1%) were called active. This is one part of a sample in which actives are shown more often than they occur. Rule as the data show it: active = activity change below about -30%; inactive = the rest. More than one record can exist for a structure, and the calls need not agree.

From PubChem BioAssay AID504652 (National Center for Advancing Translational Sciences (NCATS), 2011) come the findings set out here.
% is scaled to controls: 0 for no effect and ±100 for the full control effect.

D(1A) dopamine receptor (Homo sapiens), sequence (P21728 whole entry, looked up): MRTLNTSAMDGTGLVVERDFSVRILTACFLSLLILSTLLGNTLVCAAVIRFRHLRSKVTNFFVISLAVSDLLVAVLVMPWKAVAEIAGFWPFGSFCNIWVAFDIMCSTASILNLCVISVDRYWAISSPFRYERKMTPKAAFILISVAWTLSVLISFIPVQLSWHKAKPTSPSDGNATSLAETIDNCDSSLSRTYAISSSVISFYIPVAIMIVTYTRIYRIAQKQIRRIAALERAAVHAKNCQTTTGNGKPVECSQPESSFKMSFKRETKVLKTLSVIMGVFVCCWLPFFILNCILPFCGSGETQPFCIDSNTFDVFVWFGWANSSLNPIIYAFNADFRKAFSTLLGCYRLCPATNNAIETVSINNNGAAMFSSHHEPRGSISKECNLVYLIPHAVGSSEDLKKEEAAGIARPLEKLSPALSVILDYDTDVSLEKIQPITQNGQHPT

The assay addresses D(1A) dopamine receptor (Homo sapiens) (UniProt P21728). Briefly: Antagonist of Human D 1 Dopamine Receptor: qHTS. The note with it: HEK293 TREx D1 cells, calcium flux, dopamine EC80; at 10 µM; stronger effect = lower value. In outline: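 Tetracycline-induced HEK293 Trex D1 cells, force-coupled to calcium, dye-loaded; compounds added and read 180 s, then EC80 dopamine added and calcium flux tracked kinetically another 180 s.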
Consider `O=C(Nc1ccc(-c2nc3cc(NC(=O)c4ccccc4Cl)ccc3o2)cc1)c1ccccc1Cl`, for which the activity change, negative = inhibition is 6.02% (inactive). The figure for `COc1ccccc1Nc1nc(N)nc(N)c1S(=O)(=O)c1ccccc1` is 3.62% (inactive); for `CCc1ccc(C(=O)CC2(O)C(=O)N(CCc3ccccc3)c3ccc(Br)cc32)cc1` (stereo not drawn) it is 6.36% (inactive). Under `CC(=O)Nc1ccc(NS(=O)(=O)c2cc(C)sc2C)cc1` stands -48.1% (active); under `CCCCOc1ccc(CN2C(=O)C(=O)c3cc(Br)cc(C)c32)cc1OC`, -30.4% (active). Regarding `COc1cc2c(=O)c(S(=O)(=O)c3ccc(C(C)C)cc3)cn(Cc3ccccc3C)c2cc1OC`, the activity change, negative = inhibition is 22.6% (inactive). With `O=C(Nc1ccc([N+](=O)[O-])cc1)C1(c2ccccc2)CCOCC1`, the activity change, negative = inhibition is -11.2% (inactive). Under `COc1ccc(CNC(=O)Cc2coc3ccc(C(C)C)cc23)cc1` stands -5.84% (inactive); under `Cc1cccc(CSc2nc3ccncc3n2Cc2ccc(C(=O)O)cc2)c1`, 14.5% (inactive). Under `CCCCCCn1nnc2sc(-c3ccccc3)cc2c1=O` stands 0.186% (inactive). For the compound `CCOC(=O)c1cn(CC)c2cc(F)c(F)cc2c1=O`, the activity change, negative = inhibition was -74.1% (active).

Regarding `COc1ccc(CCNC(=O)c2ccc(-n3c(C)cc4c3CCCC4)cc2)cc1OC`, the activity change, negative = inhibition was -15.3% (inactive).

Take `Cc1ccc(NC(=O)Cn2c(=O)n(-c3ccccc3)c(=O)c3c4c(sc32)CCCC4)cc1`: the activity change, negative = inhibition is -4.05% (inactive). With `COc1ccccc1N1CCN(C2C(=O)c3ccccc3N2C(C)=O)CC1` (stereo not drawn), the activity change, negative = inhibition was -1.14% (inactive).

Consider `O=C(CCCN=C1NS(=O)(=O)c2ccccc21)OCC(=O)c1ccc(F)c(F)c1`, for which the activity change, negative = inhibition was -64.4% (active).

As to `O=C1C=C(c2cccc(Cl)c2)C[C@@H](c2ccc(F)cc2)C1`, the activity change, negative = inhibition was -32% (active). Regarding `CCN(CC)CCNC(=O)CN1N=C(c2ccc(OC)cc2)CCC1=O`, the activity change, negative = inhibition was 7.52% (inactive). For `O=C(CSc1nnc(C2CC2)n1Cc1ccccc1)Nc1cccnc1Cl`, the activity change, negative = inhibition was 8.52% (inactive).

For the compound `COCCCNC(=O)/C(C#N)=C/c1c(N2CCCCCC2)nc2ccccn2c1=O`, the activity change, negative = inhibition is 13.8% (inactive). Under `CCN(CC)S(=O)(=O)c1cc(C(=O)Nc2ccccn2)ccc1C` stands 5.43% (inactive). The figure for `Cc1ccc(Cl)cc1NC(=O)CSc1nc2ccccc2nc1Cc1ccccc1` is 3.51% (inactive). Turning to `O=C(COC(=O)Cc1c[nH]c2ccccc12)NCCc1ccccc1`, the activity change, negative = inhibition is -2.05% (inactive).

For `O=C(NCc1ccccc1)C1CCN(S(=O)(=O)c2ccc3[nH]c(=O)ccc3c2)CC1`, the activity change, negative = inhibition is 16.6% (inactive). In the case of `COc1ccc(S(=O)(=O)N2CCC(C(=O)OCC(=O)c3ccccc3)CC2)cc1[N+](=O)[O-]`, the activity change, negative = inhibition was -3.94% (inactive). For `N=c1n(CCc2ccccc2)c2ccccc2n1Cc1ccccc1F`, the activity change, negative = inhibition was -72.5% (active). `COc1cccc(CN(C)CC(=O)NCc2ccccc2Cl)c1OC`: the activity change, negative = inhibition was -23.2% (inactive). Take `O=C(Cc1ccc(-n2c(=O)[nH]c3ccccc3c2=O)cc1)N1CCN(c2cccc(Cl)c2)CC1`: the activity change, negative = inhibition is -8.8% (inactive).

For the compound `Cc1ccccc1NC(=O)c1cc2c([nH]c1=O)CC(C)(C)CC2=O`, the activity change, negative = inhibition was -6.86% (inactive).

As for `CCNS(=O)(=O)c1ccc(NC(=O)CSc2nc(-c3ccco3)cc(C(F)(F)F)n2)cc1`, the activity change, negative = inhibition was 7% (inactive). As for `O=S(=O)(c1ccc2nc(NCc3ccccc3Cl)ccc2c1)N1CCCCC1`, the activity change, negative = inhibition was 7.22% (inactive). Consider `Cc1cc(C(F)(F)F)c(C#N)c(SCC(=O)NC2CC2)n1`, for which the activity change, negative = inhibition is -10.9% (inactive).

As to `O=S(=O)(Nc1ccccc1)c1ccc(NS(=O)(=O)c2cccs2)cc1`, the activity change, negative = inhibition was -3.97% (inactive).

Take `O=S(=O)(NCC(c1ccccc1)N1CCc2ccccc21)c1ccccc1` (stereo not drawn): the activity change, negative = inhibition was 6.46% (inactive). For `CCn1c(C)c(C)c2cc(C(=O)N3CCN(c4cccc(C)c4C)CC3)ccc21`, the activity change, negative = inhibition is 25% (inactive) and -43.2% (active). Turning to `Cc1ccc(-c2ccc(CCC(=O)O)n2-c2ccc(C(N)=O)cc2)cc1`, the activity change, negative = inhibition is -5.89% (inactive).

With `COc1cccc(N=C2SC(C(=O)Nc3cccc(Cl)c3)CC(=O)N2C)c1` (stereo not drawn), the activity change, negative = inhibition was -65.2% (active).

`CCN(Cc1ccccc1)C(=O)c1cn(-c2cccc(OC)c2)c(=O)c2ccccc12`: the activity change, negative = inhibition is -4.13% (inactive). The figure for `O=S(=O)(c1cccc(Cn2nnc(-c3ccc(F)cc3)n2)c1)N1CCOCC1` is -46.2% (active); for `CCN(C(=O)Cn1cc(S(=O)(=O)N2CCN(c3ccccc3F)CC2)c2ccccc2c1=O)c1ccc(C)c(C)c1` it is -3.49% (inactive). For `COc1cc(CNCCSc2nnnn2C)ccc1OCc1ccc(Cl)cc1Cl`, the activity change, negative = inhibition is 0.753% (inactive).

For the compound `COc1ccc(Cn2cc(C(=O)c3ccc(C)cc3)c(=O)c3cc(OC)c(OC)cc32)cc1`, the activity change, negative = inhibition was -0.034% (inactive). Under `O=C(CCSCc1cccc(F)c1)NCc1ccccc1` stands -0.666% (inactive); under `Cn1c(=O)c2c(nc(SCC(=O)Nc3ccc(F)cc3)n2Cc2ccccc2)n(C)c1=O`, 6.42% (inactive). Under `COCCNC(=O)c1ccc(N2CCC3(CC2)OCCO3)c([N+](=O)[O-])c1` stands -74.3% (active).

For `CCOc1ccccc1Nc1ccc(C(=O)O)cc1[N+](=O)[O-]`, the activity change, negative = inhibition is -11.5% (inactive). The figure for `CCC(C(=O)Nc1cccc(Cl)c1C)n1nc(-c2ccc(C)cc2)ccc1=O` (stereo not drawn) is 6.67% (inactive).

In the case of `COc1ccc(N2CCN(C(=O)CSCc3nc(-c4ccccc4Cl)oc3C)CC2)cc1`, the activity change, negative = inhibition was -24.8% (inactive).

For `CC(Oc1ccc(F)cc1F)C(=O)/C=C/N(C)C` (stereo not drawn), the activity change, negative = inhibition was 2.85% (inactive). Under `NC(=O)c1ccc(Nc2ccc3c(c2)CCC3)c([N+](=O)[O-])c1` stands -48.2% (active); under `COc1ccccc1-c1ccnc2[nH]n(-c3ccccc3)c(=O)c12`, -7.97% (inactive); under `CC(C)(CCl)C(=O)Nc1ccc(Sc2ccc(F)cc2)cc1`, -27.2% (inactive). For `Cn1nc(C(F)(F)F)c(-c2ccc(F)cc2)c1NC(=O)CSCC(=O)O`, the activity change, negative = inhibition is 8.45% (inactive). The figure for `CCn1c(CNC(=O)C23CC4CC(CC(C4)C2)C3)nnc1SCC(=O)Nc1ccc(OC)cc1` is 17.4% (inactive); for `Cc1nc(SCC(=O)N2CCN(c3ccccc3)CC2)[nH]c(=O)c1C` it is -2.36% (inactive); for `O=C(O)CCCc1ccccc1` it is -31.7% (active). For `COc1cccc(CNC(=O)CCC(=O)N2CC3CCCN3c3ccccc32)c1` (stereo not drawn), the activity change, negative = inhibition was -1.97% (inactive). Under `Cc1ccccc1CNC(=O)c1cccc(NC(=O)c2nsc3ccccc23)c1` stands 3.86% (inactive); under `COc1ccc(/C(N)=N/OC(=O)CCCc2ccccc2)cc1`, -50.3% (active).
